The values that follow come from article PMC7862700, “An all-to-all approach to the identification of sequence-specific readers for epigenetic DNA modifications on cytosine”.

Test in all cases: DAPPL (digital affinity profiling via proximity ligation, sequencing); 10 mM Tris-HCl pH 7.5, 50 mM NaCl, 1 mM DTT, 4% glycerol, room temperature, 30 min; GST-TFs on glutathione beads, 16-mer random dsDNA library, 0.1% formaldehyde crosslink after washing; high values mean tight binding
Experiment [1] addresses T1, FLI1 (Homo sapiens, UniProt Q01543 1-452).
T1 sequence: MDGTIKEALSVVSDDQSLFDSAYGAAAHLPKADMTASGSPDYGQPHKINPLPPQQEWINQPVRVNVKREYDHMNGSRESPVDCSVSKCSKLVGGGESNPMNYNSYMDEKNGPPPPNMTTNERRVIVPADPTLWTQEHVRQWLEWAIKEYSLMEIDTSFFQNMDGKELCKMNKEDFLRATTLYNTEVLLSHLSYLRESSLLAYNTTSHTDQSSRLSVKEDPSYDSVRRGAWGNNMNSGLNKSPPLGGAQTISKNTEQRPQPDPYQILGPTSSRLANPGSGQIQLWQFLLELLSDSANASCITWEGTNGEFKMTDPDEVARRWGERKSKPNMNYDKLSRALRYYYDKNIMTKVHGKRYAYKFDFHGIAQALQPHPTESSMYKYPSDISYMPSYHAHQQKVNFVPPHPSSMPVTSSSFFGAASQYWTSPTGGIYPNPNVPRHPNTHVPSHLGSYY
The following applies: protein: recombinant; tags: N-terminal GST; dsDNA, one strand shown. In short, it runs like this: (§1)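 Pools of DNA-barcoded human transcription factors, expressed in yeast as GST fusions on glutathione beads and combined with a tag-only sample, were incubated with 200 nmole of a 16-mer random double-stranded DNA library. Incubation took 30 min at room temperature in Tris/NaCl/DTT/glycerol buffer and was followed by washing, 0.1% formaldehyde crosslinking, proximity ligation (BsaI/T4 ligase, 1 h, 37 °C), PCR amplification and sequencing on an Illumina NextSeq500. Binding signal is the ratio of a hexamer's read frequency for a factor to its frequency for the tag-only sample.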

Experiment [2] concerns the target T2, ELK1 (Homo sapiens, UniProt P19419 1-428).
T2 sequence: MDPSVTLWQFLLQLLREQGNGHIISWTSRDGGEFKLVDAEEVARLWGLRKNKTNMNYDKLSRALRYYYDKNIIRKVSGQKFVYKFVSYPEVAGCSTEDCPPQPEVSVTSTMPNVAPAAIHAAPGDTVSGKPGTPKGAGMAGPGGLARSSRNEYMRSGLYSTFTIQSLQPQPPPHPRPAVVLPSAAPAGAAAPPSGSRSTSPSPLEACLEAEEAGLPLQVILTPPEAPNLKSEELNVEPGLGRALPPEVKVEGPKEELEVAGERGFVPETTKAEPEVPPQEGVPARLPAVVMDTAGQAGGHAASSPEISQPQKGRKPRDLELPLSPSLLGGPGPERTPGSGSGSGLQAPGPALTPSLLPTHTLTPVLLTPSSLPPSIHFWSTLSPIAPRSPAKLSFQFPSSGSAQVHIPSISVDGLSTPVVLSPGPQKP
The following applies: protein: recombinant; tags: N-terminal GST; dsDNA, one strand shown. The gist of the method:
as §1

Experiment [3] has as its target T3, GABPA (Homo sapiens, UniProt Q06546 1-454).
T3 sequence: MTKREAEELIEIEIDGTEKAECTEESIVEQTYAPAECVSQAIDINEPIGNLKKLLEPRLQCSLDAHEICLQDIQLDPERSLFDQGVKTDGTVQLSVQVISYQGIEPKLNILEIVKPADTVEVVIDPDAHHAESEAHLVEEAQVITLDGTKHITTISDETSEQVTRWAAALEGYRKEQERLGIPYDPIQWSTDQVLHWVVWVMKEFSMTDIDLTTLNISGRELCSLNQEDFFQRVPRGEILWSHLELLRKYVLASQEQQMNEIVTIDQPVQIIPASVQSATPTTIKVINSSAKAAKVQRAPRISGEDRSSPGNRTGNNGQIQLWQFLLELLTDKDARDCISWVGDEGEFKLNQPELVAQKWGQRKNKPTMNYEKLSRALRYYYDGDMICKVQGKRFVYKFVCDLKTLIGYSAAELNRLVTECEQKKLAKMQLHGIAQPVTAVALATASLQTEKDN
As to conditions: protein: recombinant; tags: N-terminal GST; dsDNA, one strand shown. The gist of the method:
as §1

Experiment [4] concerns the target T4, ERG (Homo sapiens, UniProt P11308 1-479).
T4 sequence: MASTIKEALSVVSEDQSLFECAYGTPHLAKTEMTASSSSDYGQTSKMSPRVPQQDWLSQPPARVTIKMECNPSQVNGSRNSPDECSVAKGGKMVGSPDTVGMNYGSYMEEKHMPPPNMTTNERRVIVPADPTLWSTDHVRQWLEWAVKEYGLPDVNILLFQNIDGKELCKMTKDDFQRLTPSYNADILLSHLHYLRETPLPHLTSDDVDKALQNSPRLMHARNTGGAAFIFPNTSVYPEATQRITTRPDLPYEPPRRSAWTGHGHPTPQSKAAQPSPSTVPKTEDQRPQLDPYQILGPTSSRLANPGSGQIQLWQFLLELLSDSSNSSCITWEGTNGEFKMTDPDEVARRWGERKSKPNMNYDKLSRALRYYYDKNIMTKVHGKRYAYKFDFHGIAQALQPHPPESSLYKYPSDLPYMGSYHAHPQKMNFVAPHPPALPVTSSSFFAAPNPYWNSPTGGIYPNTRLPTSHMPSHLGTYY
As to conditions: protein: recombinant; tags: N-terminal GST; dsDNA, one strand shown. The gist of the method: as §1

The target in experiment [5] is ELF1 (Homo sapiens, UniProt P32519 1-619). As to conditions: protein: recombinant; tags: N-terminal GST; dsDNA, one strand shown. In short, it runs like this:
as §1

Experiment [6] deals with T5, EHF (Homo sapiens, UniProt Q9NZC4 1-300).
T5 sequence: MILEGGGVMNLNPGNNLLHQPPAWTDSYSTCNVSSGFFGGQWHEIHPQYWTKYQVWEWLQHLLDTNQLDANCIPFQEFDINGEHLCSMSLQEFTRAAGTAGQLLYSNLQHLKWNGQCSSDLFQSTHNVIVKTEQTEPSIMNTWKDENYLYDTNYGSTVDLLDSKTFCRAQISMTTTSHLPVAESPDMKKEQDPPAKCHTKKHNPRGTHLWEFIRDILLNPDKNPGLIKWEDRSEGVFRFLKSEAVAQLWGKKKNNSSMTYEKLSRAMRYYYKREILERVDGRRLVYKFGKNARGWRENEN
As to conditions: protein: recombinant; tags: N-terminal GST; dsDNA, one strand shown. The gist of the method:
as §1

In experiment [7] the target is SPI1 (Homo sapiens, UniProt P17947 1-270). The following applies: protein: recombinant; tags: N-terminal GST; dsDNA, one strand shown. The gist of the method: as §1
Experiment [8] addresses SPIB (Homo sapiens, UniProt Q01892 1-262). As to conditions: protein: recombinant; tags: N-terminal GST; dsDNA, one strand shown. The gist of the method:
as §1

The target in experiment [9] is T6, FEV (Homo sapiens, UniProt Q99581 1-238).
T6 sequence: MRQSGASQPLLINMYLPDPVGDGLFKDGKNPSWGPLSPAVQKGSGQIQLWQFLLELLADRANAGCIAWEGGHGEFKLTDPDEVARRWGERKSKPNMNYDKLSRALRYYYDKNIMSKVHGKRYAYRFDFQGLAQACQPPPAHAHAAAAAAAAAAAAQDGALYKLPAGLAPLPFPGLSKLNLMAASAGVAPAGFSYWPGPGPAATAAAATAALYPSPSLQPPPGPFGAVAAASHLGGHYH
As to conditions: protein: recombinant; tags: N-terminal GST; dsDNA, one strand shown. The gist of the method:
as §1

Experiment [10] has as its target ETV5 (Homo sapiens, UniProt P41161 1-510). The following applies: protein: recombinant; tags: N-terminal GST; dsDNA, one strand shown. In short, it runs like this: as §1
Experiment [11] concerns the target HSF1 (Homo sapiens, UniProt Q00613 1-529). As to conditions: protein: recombinant; tags: N-terminal GST; chain copies: 3; dsDNA, one strand shown. The gist of the method:
as §1

For experiment [12], the target named is T7, SPIC (Homo sapiens, UniProt Q8N5J4 1-248).
T7 sequence: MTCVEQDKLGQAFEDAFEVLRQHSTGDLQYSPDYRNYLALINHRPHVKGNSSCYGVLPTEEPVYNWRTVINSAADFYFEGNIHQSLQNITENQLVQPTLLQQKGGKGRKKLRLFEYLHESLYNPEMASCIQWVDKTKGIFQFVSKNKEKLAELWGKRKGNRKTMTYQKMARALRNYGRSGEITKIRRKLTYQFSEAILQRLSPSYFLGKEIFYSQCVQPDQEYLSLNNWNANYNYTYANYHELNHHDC
The following applies: protein: recombinant; tags: N-terminal GST; dsDNA, one strand shown. The gist of the method:
as §1

Experiment [13] addresses ELF4 (Homo sapiens, UniProt Q99607 1-663). As to conditions: protein: recombinant; tags: N-terminal GST; dsDNA, one strand shown. In short, it runs like this:
as §1

Experiment [14] deals with T8, ELK4 (Homo sapiens, UniProt P28324-2 1-405).
T8 sequence: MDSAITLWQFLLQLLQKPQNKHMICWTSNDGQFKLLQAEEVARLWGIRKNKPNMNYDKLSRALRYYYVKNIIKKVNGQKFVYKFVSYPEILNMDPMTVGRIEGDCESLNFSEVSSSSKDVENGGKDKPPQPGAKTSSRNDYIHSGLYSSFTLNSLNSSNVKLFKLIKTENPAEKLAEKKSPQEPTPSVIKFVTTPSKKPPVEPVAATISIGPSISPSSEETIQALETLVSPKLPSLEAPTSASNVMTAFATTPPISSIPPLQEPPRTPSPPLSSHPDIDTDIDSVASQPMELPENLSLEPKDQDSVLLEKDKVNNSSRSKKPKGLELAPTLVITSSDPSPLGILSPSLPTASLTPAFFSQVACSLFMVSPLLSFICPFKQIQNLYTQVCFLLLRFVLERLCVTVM
The following applies: protein: recombinant; tags: N-terminal GST; dsDNA, one strand shown. In short, it runs like this: as §1

Experiment [15] addresses T9, ETV2 (Homo sapiens, UniProt O00321 1-342).
T9 sequence: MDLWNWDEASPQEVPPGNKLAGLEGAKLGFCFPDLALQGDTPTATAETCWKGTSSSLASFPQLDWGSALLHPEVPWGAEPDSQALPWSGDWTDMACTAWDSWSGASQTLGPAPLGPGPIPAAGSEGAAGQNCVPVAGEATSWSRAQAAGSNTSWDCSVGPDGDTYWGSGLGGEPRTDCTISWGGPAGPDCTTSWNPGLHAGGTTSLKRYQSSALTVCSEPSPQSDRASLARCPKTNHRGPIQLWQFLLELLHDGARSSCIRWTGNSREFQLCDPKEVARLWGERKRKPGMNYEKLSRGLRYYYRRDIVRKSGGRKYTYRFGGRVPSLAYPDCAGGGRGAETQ
As to conditions: protein: recombinant; tags: N-terminal GST; dsDNA, one strand shown. In short, it runs like this:
as §1

Experiment [16] addresses T10, ELF3 (Homo sapiens, UniProt P78545 1-371).
T10 sequence: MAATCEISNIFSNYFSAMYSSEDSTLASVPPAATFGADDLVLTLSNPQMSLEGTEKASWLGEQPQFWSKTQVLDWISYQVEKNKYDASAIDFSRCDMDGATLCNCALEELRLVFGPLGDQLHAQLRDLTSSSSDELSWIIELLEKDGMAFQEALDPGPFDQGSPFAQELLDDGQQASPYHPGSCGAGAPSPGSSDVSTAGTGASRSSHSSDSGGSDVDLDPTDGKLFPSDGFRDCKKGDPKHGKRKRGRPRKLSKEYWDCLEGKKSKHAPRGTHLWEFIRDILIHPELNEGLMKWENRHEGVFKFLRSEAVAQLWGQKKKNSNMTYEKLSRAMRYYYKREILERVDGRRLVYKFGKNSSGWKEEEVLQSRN
The following applies: protein: recombinant; tags: N-terminal GST; dsDNA, one strand shown. The gist of the method: as §1

Experiment [17] addresses CRX (Homo sapiens, UniProt O43186 1-299). The following applies: protein: recombinant; tags: N-terminal GST; dsDNA, one strand shown. In short, it runs like this:
as §1

Experiment [18] has as its target ETV1 (Homo sapiens, UniProt P50549 1-477). The following applies: protein: recombinant; tags: N-terminal GST; dsDNA, one strand shown. In short, it runs like this:
as §1

Chain of HSF1 (Q00613 whole entry): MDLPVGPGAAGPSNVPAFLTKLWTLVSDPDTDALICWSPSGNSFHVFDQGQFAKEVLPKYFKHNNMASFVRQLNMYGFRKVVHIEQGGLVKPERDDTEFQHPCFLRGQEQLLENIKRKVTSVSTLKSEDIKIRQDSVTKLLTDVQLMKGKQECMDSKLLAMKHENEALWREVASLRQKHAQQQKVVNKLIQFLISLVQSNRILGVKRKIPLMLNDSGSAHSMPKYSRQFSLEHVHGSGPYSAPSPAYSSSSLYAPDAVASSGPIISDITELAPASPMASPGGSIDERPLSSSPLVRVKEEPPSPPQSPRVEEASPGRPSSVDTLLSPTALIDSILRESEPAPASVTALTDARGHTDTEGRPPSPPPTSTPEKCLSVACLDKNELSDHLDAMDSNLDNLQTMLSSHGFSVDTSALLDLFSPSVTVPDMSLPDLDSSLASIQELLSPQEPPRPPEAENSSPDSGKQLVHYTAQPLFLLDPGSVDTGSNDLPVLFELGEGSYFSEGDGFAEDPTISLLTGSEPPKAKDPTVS
Chain of ETV5 (P41161 whole entry): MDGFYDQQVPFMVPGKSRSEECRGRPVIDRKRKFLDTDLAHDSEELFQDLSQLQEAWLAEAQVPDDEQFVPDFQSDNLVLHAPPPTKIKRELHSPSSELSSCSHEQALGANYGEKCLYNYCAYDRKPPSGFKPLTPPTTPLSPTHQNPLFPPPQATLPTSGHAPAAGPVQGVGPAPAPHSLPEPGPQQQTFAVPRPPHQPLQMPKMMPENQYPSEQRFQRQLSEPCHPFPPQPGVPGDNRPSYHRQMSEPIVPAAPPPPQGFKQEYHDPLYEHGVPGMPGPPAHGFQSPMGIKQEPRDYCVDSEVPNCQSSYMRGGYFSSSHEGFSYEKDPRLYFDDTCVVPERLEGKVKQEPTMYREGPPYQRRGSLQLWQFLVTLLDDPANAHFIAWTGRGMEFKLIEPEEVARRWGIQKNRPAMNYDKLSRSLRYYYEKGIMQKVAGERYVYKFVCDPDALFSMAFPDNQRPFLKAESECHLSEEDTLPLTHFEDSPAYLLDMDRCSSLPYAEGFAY
Chain of ELF4 (Q99607 whole entry): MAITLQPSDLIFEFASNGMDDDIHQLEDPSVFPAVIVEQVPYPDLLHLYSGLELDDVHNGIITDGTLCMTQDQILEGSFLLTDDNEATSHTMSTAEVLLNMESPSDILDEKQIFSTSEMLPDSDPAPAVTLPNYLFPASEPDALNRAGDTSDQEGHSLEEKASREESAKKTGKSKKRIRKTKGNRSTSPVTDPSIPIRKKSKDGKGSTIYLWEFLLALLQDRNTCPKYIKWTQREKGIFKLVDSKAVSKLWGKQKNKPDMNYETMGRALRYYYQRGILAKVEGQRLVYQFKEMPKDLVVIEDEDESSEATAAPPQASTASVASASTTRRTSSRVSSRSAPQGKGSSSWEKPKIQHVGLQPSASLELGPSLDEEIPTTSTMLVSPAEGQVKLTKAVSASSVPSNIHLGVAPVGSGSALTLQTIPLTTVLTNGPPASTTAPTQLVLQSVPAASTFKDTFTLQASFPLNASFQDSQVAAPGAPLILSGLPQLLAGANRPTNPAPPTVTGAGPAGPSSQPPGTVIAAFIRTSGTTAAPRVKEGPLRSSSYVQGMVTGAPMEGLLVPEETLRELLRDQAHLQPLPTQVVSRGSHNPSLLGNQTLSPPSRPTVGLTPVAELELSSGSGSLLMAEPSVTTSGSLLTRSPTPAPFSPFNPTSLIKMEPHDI
Chain of SPIB (Q01892 whole entry): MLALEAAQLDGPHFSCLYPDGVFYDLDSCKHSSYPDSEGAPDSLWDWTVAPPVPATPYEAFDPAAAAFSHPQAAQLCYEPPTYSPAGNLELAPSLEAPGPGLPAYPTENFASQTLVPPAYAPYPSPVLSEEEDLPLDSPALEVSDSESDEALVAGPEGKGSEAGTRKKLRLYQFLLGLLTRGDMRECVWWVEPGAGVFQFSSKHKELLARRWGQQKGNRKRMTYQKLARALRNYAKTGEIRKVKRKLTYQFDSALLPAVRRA
Chain of ETV1 (P50549 whole entry): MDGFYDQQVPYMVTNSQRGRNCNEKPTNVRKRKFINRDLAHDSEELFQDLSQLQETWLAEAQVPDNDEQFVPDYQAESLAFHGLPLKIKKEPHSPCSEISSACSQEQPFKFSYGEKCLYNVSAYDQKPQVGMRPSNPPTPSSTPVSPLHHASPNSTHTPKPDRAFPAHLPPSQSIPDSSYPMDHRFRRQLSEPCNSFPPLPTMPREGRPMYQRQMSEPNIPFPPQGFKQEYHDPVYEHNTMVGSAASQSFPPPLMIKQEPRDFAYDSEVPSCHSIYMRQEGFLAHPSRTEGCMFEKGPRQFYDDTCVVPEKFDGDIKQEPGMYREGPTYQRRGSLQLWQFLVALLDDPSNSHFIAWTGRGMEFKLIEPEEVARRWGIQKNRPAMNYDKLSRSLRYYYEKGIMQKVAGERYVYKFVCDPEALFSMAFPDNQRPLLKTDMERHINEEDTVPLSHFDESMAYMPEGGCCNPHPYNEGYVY
Chain of CRX (O43186 whole entry): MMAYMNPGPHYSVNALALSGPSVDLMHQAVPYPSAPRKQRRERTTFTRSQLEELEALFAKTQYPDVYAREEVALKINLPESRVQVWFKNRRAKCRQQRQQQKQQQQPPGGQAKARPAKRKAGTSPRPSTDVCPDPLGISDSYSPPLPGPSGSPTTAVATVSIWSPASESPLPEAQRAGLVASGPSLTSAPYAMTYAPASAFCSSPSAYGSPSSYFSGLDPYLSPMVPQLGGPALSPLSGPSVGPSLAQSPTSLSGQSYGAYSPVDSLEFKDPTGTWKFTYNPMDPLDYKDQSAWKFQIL
Chain of ELF1 (P32519 whole entry): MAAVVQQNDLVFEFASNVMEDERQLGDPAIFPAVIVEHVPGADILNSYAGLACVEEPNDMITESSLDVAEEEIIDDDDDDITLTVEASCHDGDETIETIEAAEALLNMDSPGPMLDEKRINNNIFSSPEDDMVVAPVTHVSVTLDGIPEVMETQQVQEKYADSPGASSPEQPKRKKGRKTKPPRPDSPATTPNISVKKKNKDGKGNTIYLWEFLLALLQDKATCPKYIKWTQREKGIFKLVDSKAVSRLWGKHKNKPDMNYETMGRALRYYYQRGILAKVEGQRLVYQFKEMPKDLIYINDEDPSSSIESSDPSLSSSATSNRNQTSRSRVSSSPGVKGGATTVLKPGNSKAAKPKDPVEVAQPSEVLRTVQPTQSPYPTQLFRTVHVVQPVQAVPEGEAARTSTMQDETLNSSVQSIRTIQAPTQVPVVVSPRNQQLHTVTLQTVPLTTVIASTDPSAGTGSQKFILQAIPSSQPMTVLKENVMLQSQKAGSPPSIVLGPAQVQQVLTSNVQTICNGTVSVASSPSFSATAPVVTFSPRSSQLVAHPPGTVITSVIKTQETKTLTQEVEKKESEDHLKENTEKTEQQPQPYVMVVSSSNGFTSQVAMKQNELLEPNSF

In the case of AATCAG, the binding signal in experiment [1] was 1.1 fold enrichment (6-mer frequency, TF over GST control); in experiment [2], 1.05 fold enrichment (6-mer frequency, TF over GST control); in experiment [3], 1.19 fold enrichment (6-mer frequency, TF over GST control); in experiment [4], 1.07 fold enrichment (6-mer frequency, TF over GST control); in [5] it was 1.1 fold enrichment (6-mer frequency, TF over GST control); in experiment [6], 1.02 fold enrichment (6-mer frequency, TF over GST control). Further, the binding signal in experiment [7] was 1.04 fold enrichment (6-mer frequency, TF over GST control); in [8] it was 1.19 fold enrichment (6-mer frequency, TF over GST control); in [9], 1.07 fold enrichment (6-mer frequency, TF over GST control); in experiment [10], 1.15 fold enrichment (6-mer frequency, TF over GST control); in experiment [11], 1.19 fold enrichment (6-mer frequency, TF over GST control); in experiment [12], 1.2 fold enrichment (6-mer frequency, TF over GST control). In addition, the binding signal in [13] was 1.05 fold enrichment (6-mer frequency, TF over GST control); in experiment [14], 1.16 fold enrichment (6-mer frequency, TF over GST control); in experiment [15], 1.01 fold enrichment (6-mer frequency, TF over GST control); in experiment [16] it was 1.14 fold enrichment (6-mer frequency, TF over GST control); in experiment [17], 1.42 fold enrichment (6-mer frequency, TF over GST control); in experiment [18], 1.01 fold enrichment (6-mer frequency, TF over GST control).
